Consider 40 molecules from PubChem BioAssay (NCI).

The structures appear in SMILES notation. This is part of a sample that, as a whole, favours compounds with a hit. Of some 83,000 tested, about 20% had one in any assay.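 Note: values are percent growth. 100 is the growth of untreated cells, values between 100 and 0 indicate rising inhibition; between -100 and 0 indicates cell death.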 Unmarked numbers belong to inactive results. Activity calls are given as the source filed them.

This test deals with OVCAR-5 ovarian. Put plainly: NCI-60 one-dose screen, 48 h (100 = growth as untreated, 0 = no growth, -100 = all killed). The note with it: 10 µM unless noted. Here is the method:
Growth inhibition of the OVCAR-5 human tumor cell line is measured as a screen for anti-cancer activity. Cells are grown in 96 well plates and exposed to the test compound for 48 hours. Compounds are tested at a single concentration, which is 10^-5 M for most compounds. The reported endpoint is percent growth (GI% or GIPRCNT), where numbers from 0 - 100% represent growth inhibition, and numbers from -100% - 0 represent cell death. For example, a value of 40 represents 60% growth inhibition. A value of 0 means no net growth occurred over the course of the experiment. A value of -40 indicates 40% of cells at the beginning of the experiment died by the end of the experiment. A value of -100 means all cells are dead at the end of the experiment.
NCI-60 Human Tumor Cell Lines Screen was performed using the standard one-dose NCI protocol, which is described in more detail at https://dtp.cancer.gov/discovery_development/nci-60/default.htm.
Compounds with GIPRCNT values below 10 were considered active. Activity score was based on GIPRCNT using the following formula: […]
Score is 0 for GIPRCNT values of 100 or above, 50 for GIPRCNT values of 0, and 100 for GIPRCNT values of -100.
For `CC1(C)CC[C@]2(CO)CC[C@]3(C)[C@](O)([C@H](O)C[C@@H]4[C@@]5(C)CCCNC(C)(C)[C@@H]5CC[C@]43C)[C@@H]2C1`, the growth was 106%.

For the molecule `C=C(C)[C@@H]1CC[C@]2(CO)CC[C@]3(C)[C@H](CC[C@@H]4[C@@](C)(CCCN)[C@H](C(=C)C)CC[C@]43C)[C@@H]12`, the growth was -78.5% (active).

In the case of `Cc1ccc(S(=O)(=O)N2CCCN(c3nc(-c4ccccc4)nc4nc(-c5ccccc5)oc34)CC2)cc1`, the growth is 105%.

On to `Cc1cc(=O)oc2cc(Oc3nc(Br)cn4c(Br)cnc34)ccc12`, for which the growth was 101%.

Take `N#Cc1ccc(/C=C/c2cn(-c3ccccc3)nc2-c2cccc([N+](=O)[O-])c2)cc1`: the growth is 64.2%.

For the molecule `CC12OC(CC(O)C1O)n1c3ccccc3c3c4c(c5c6ccccc6n2c5c31)C(=O)N(CCN1CCCC1)C4=O` (stereo not given), the growth is 41.4%.

For the molecule `CCCC(O)Cn1ncc(C(=O)OCC)c1NC(=O)NCc1cccc(C(F)(F)F)c1` (stereo not given), the growth was 107%.

In the case of `O=c1ccc2ccc(OCCN3CCCCC3)cc2o1`, the growth was 102%.

As to `CN(C)C1CN(C(=O)c2cc(-c3ccc4ncnc(N5CCc6cc(F)c(Cl)cc65)c4c3)cnc2N)C1`, the growth is 28.1%.

Take `COc1nc(/C=C\Nc2ccc3c(c2)OCCOCCOCCOCCO3)nc(OC)n1`: the growth is 98.3%.

As to `Nc1cc(Br)cc2c1[nH]c(=O)c1ccccc12`, the growth was 92.3%.

In the case of `COc1ccc2[nH]cc(-c3nonc3-c3c[nH]c4ccc(Br)cc34)c2c1`, the growth was 47.7%.

In the case of `CN(C)c1ccc(/C=N\NC(=O)c2ccc3nc(-c4ccc(Cl)cc4)[nH]c3c2)cc1`, the growth was 89.2%.

Turning to `C[C@@H]1NC(=O)[C@H](Cc2ccccc2)N(Cc2cccnc2)C1=O`, the growth is 96.7%.

Take `Cc1ccc(O)c(NC(=O)c2cccc(Nc3ccnc(C(F)(F)F)c3)c2)c1`: the growth is 87.1%.

As for `CS(=O)(=O)Nc1cc(-c2ccc3ncnc(Nc4ccc5c(cnn5Cc5ccccc5F)c4)c3c2)cnc1Cl`, the growth was 37.9%.

Regarding `CC(=O)c1c(Nc2cccc(F)c2)[nH]c2c(Cl)cc(Cl)c(Cl)c2c1=O`, the growth was 15.3%.

On to `COc1ccc(/C=N/Nc2c3ccccc3nc3ccccc23)cc1`, for which the growth was 111%.

As for `Cn1cc(-c2nonc2-c2c[nH]c3ccccc23)c2cc(Br)ccc21`, the growth was 49%.

Consider `COc1ccc(CNc2ccc3nc(NC(=O)CN4CCCCCC4)sc3c2)cc1`, for which the growth was 95.5%.

Regarding `CN(C)CCC(CCN(C)C)(C(=O)O)c1ccccc1`, the growth is 99.2%.

Consider `Cc1cccc(N2C(=O)/C(=C/C(Cl)=C/c3ccc([N+](=O)[O-])cc3)SC2=S)c1C`, for which the growth is 22.8%.

Take `CCOC(=O)NCCCC(=O)NCCc1ccccc1`: the growth was 118%.

In the case of `O=C(NC1CCC(Br)CC1)C1CCCC(S(=O)(=O)NC2CCCCC2)C1` (stereo not given), the growth is 39.2% [25 µM].

In the case of `CSc1ccc2c3c(n(C[C@H](O)CO)c(=O)c2c1)-c1ccccc1C3=O`, the growth is 62.2%.

Consider `O=C(CN1C(=O)S/C(=C\C(Cl)=C\c2ccccc2)C1=O)NC1CCS(=O)(=O)C1` (stereo not given), for which the growth was 110%.

`C=C1CC[C@@H]2C(C)(C)[C@H](O)CC[C@@]2(C)[C@@H]1COc1ccc2ccc(=O)oc2c1`: the growth is 109%.

For the molecule `C=C(C)[C@@H]1CC[C@]2(C(=O)Nc3ccccn3)CC[C@]3(C)[C@H](CC[C@@H]4[C@@]5(C)CCCNC(C)(C)[C@@H]5CC[C@]43C)[C@@H]12`, the growth is 70.7%.

Consider `Cc1cccc(-c2nc(C(C)C)sc2-c2ccnc(NCCCNS(=O)(=O)c3ccc(Cl)cc3)c2)c1`, for which the growth is 95.3%.

Regarding `O=C1CCCCN1c1ccc(C2=NCCCN2)cc1`, the growth was 95.9%.

As to `O=C(/C=C/c1ccccc1)c1ccc(-n2cc(CN3CCN(c4cc5c(cc4F)c(=O)c(C(=O)O)cn5C4CC4)CC3)nn2)cc1`, the growth was 92.2%.

In the case of `O=c1oc2c(cc1-c1ccccc1)c[n+]([O-])c1ccccc21`, the growth is 102%.

For the molecule `Cc1ccc2c(c1)sc1nc(-c3c[nH]c4ccccc34)c(Nc3ccccc3)n12`, the growth is 105%.

In the case of `COC(=O)c1nc(-c2ccccc2)oc1S(=O)(=O)N1CCCC(C)C1` (stereo not given), the growth was 87.4%.

With `Cc1nc(N/N=C/c2cn(-c3ccccc3)nc2-c2cc3ccccc3oc2=O)sc1N=Nc1ccccc1`, the growth was 104%.

As to `C=C1C(=O)O[C@@H]2C3C(=C(C)CC[C@@H]12)CC1O[C@]13C` (stereo not given in full), the growth was 108% [6.75 µM].

For `COc1ccc2cc(-c3nc4ccc(C)cn4c3NCc3ccco3)c(=O)[nH]c2c1`, the growth is 70.8%.

Consider `COc1ccc(CN2C(=O)OC(C)(COC(C)=O)C2=O)cc1` (stereo not given), for which the growth is 97.2%.

Regarding `FC(F)(F)c1[nH]ncc1-c1nc2ccc3[nH]ncc3c2c2c1CCCC2`, the growth is 9.73% (active).

Consider `COc1ccc(-c2cn(Cc3cc4ccccc4s3)nn2)cc1OCCN1CCCCC1`, for which the growth is 80.5%.
